Here are results for 14 molecules from PubChem BioAssay.

A short description of assay [1]: inhibitors of TNFa-induced NFkB p65 translocation, primary screen, imaging, HUVEC, MLSMR starter and 10KST1 sets (AID 438;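 active means inhibition above 20% together with a positive visual image hit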;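 further: compound added about 3h40 before a 20 min TNFalpha stimulation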;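 on inhibition: signal is the nuclear over cytoplasmic p65 intensity ratio per well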). Particulars: HUVEC TNFa-induced p65 nuclear translocation; cell count: measured here: nuclei count (cytotoxicity indicator), at 2.08 µM; inhibition: at 2 µM, stronger effect = higher value, 0% TNFa-plus-vehicle, 100% no-TNFa wells.
A short description of assay [2]: reduction of polyQ htt aggregates in cells – imaging, exon1htt(103Q)mCFP cells, high-content imaging, primary screen (AID 483;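 active means visual image review flags a hit and inhibition of aggregation exceeds 20%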;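 further: compound exposure lasted 3 days before fixation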;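 on nuclei count: percent of the per-plate median nuclei count of sample wells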). Particulars: exon1htt(103Q)mCFP cell line, aggregate imaging, at 2 µM; inhibition of aggregation: stronger effect = higher value; nuclei count: measured here: cell count, toxicity.
Assay [3] is described as follows: endothelial E-selectin expression blockers – imaging, HUVEC, immunofluorescence, MLSMR starter and 10KST1 sets, primary screen (AID 487;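 active means visually confirmed hit in the image check and inhibition above 20%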;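 on inhibition: signal is fraction of cell area covered by stained E-selectin grains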;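 on nuclei count: 100% = median nuclei count of all wells on the same plate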). Particulars: HUVEC TNFalpha-induced E-selectin immunofluorescence imaging, at 2 µM; inhibition: stronger effect = higher value; nuclei count: measured here: cell number, toxicity.
Assay [4] addresses Voltage-gated potassium channel subunit beta-2 (Rattus norvegicus) (UniProt P62483). The assay is described as follows: inhibitors of rat Kvbeta2 reductase activity – biochemical, NADPH fluorescence, primary screen (AID 622;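 active means fluorescence slope higher than the sample average by over 3 SD, cut at about -0.22 in these data, passing the limit was not always enough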;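 further: slope of raw intensity against log time taken from 70 to 1610 s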). The note with it: recombinant KvBeta, 4-cyanobenzaldehyde reduction, at 10 µM, stronger effect = higher value.
Assay [5] has the same target. As to the kind of experiment: enhancers of rat Kvbeta2 NADPH turnover – biochemical, NADPH fluorescence, primary screen (AID 623;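 active means NADPH fluorescence slope more negative than the mean of all samples by about 3 SD, 99.7% confidence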;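 further: fluorescence intensity change per second fitted from 20 to 320 s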). The note with it: Recombinant KvBeta, NADPH fluorescence decrease slope, 10 min; at 10 µM; stronger effect = lower value.
For assay [6], the target named is Alpha-2C adrenergic receptor (Homo sapiens) (UniProt P18825). As to the kind of experiment: compounds altering alpha2C-coupled GIRK flux – cell-based, HEK293 alpha2C/GIRK1/2, thallium flux, primary screen (AID 624;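 active means fluorescence slope after compound addition differing from the mean of all screened samples at 99.7% confidence, in either direction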;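 further: slope of fluorescence ratio to pre-addition baseline per second over 15 to 24 s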). The note with it: thallium flux BTC fluorescence, at 10 µM, actives lie on both sides.
Alpha-2C adrenergic receptor (Homo sapiens), sequence (P18825 whole entry, looked up): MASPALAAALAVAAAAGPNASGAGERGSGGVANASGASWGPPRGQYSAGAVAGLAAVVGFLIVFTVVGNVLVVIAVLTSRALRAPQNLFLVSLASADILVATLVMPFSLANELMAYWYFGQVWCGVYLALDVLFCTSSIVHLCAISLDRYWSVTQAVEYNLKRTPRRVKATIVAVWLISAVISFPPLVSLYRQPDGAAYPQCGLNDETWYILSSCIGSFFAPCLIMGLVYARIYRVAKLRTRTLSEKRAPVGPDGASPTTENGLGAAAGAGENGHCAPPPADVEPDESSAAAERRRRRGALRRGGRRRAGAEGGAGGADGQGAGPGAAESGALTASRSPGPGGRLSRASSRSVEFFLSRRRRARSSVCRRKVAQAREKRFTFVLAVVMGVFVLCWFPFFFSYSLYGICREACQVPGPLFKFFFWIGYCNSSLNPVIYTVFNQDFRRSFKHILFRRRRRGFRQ
Assay [7] is described as follows: blockers of RIG-like receptor reporter activation – cell-based, Sendai virus stimulus, luciferase, 10K MLSCN set, TLR/RLR signaling modifier project, primary screen (AID 602276).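 Further: firefly luciferase from ISG56 promoter only with Renilla not read in this screen; 0% = Sendai virus plus DMSO and 100% = medium plus DMSO without virus.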 Particulars: HEK293 RL24 IRF3 luciferase reporter, at 10 µM, stronger effect = higher value. On the technique in general: Reporter assays use an easily measured gene product as a stand-in for the process of interest.

The nature of assay [8]: TLR3 IRF3 reporter activation blockers – cell-based, poly I:C stimulus, luciferase, 10K MLSCN set, primary screen (AID 602277;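 active means inhibition of the reporter signal at or above 50%; inactive means inhibition below 50%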). The note with it: HEK293-TLR3 RL24 IRF3 luciferase reporter, at 10 µM, stronger effect = higher value.

Calls of active or inactive are those of the source.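 How the source made its calls, unless noted: active means inhibition at or above 50% at 10 µM; inactive means inhibition below 50%.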

Voltage-gated potassium channel subunit beta-2 (Rattus norvegicus), sequence (P62483 whole entry, looked up): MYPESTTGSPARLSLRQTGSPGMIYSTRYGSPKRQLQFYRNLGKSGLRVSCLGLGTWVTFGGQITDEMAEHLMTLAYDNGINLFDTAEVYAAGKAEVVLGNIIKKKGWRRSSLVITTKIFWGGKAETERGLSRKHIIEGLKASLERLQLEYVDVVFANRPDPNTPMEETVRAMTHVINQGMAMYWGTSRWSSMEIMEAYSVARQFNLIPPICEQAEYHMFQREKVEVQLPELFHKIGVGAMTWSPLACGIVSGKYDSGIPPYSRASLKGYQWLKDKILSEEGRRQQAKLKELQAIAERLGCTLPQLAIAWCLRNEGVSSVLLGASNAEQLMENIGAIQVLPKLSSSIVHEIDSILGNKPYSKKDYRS

Usually inhibition stands for the relative decrease from the control value, in per cent. `O=C(Cc1cccs1)Nc1nnc(CCc2ccccc2)s1`: in assay [1], the cell count stood at 382. The inhibition is 1.5% (inactive) in assay [1], -152% (inactive) in assay [3], 9.85% (inactive) in assay [7] and 31.2% (inactive) in assay [8]. The inhibition of aggregation in assay [2] was 15.6% (inactive). The nuclei count in assay [2] was 110%; in assay [3] it was 117%. The fluorescence slope in assay [4] is -0.437 (inactive). Further, in assay [5], the NADPH fluorescence slope was -5.5e-05 (inactive). The slope in assay [6] was 0.00318 (inactive).

As for `COc1ccc(-c2noc(COc3ccc(C)c(C)c3)n2)cc1OC`, in assay [1], the cell count worked out at 334. The inhibition in assay [1] was 2.7% (inactive); in assay [3], 21.9% (inactive); in assay [7] it was -1.39% (inactive); in assay [8], 98.1% (active). Besides, the inhibition of aggregation in assay [2] was 8.8% (inactive). Besides, the nuclei count in assay [2] came to 97.9%; in assay [3], 108%. In assay [4], the fluorescence slope is -0.316 (inactive). Moreover, the NADPH fluorescence slope in assay [5] was -6.4e-05 (inactive). For the same molecule, the slope in assay [6] is 0.00562 (inactive).

Turning to `Cc1ccc(S(=O)(=O)Nc2nc3ccccc3nc2NCc2ccco2)cc1`, the cell count in assay [1] came out at 686. The inhibition is 7.1% (inactive) in assay [1], -39.6% (inactive) in assay [3], -21.6% (inactive) in assay [7] and -121% (inactive) in assay [8]. In addition, the inhibition of aggregation in assay [2] was -2% (inactive). Moreover, the nuclei count in assay [2] was 103%; in assay [3], 110%. Moreover, the fluorescence slope in assay [4] was -0.376 (inactive). Also, the NADPH fluorescence slope in assay [5] was 6.7e-06 (inactive). Further, in assay [6], the slope is 0.00699 (inactive).

On to `CC(=O)Nc1c2c(nn1-c1ccc(C)cc1C)CSC2`, for which, in assay [1], the cell count was 570. Also, the inhibition in assay [1] was 0.9% (inactive); in assay [3], 33.7% (inactive); in assay [7], -12.5% (inactive); in assay [8], -10.7% (inactive). Moreover, the inhibition of aggregation in assay [2] is 9.6% (inactive). Besides, the nuclei count in assay [2] amounted to 95.7%; in assay [3], 103%. Moreover, the fluorescence slope in assay [4] is -0.562 (inactive). In assay [5], the NADPH fluorescence slope was -5.2e-05 (inactive). Also, the slope in assay [6] is 0.00674 (inactive).

Regarding `CCOc1ccccc1OCCCCN1CCCC1`, the cell count in assay [1] is 608. In addition, the inhibition in assay [1] is 10.2% (inactive); in assay [3], -99% (inactive); in assay [7], 7.96% (inactive); in assay [8], 35.8% (inactive). Moreover, in assay [2], the inhibition of aggregation is 15.7% (inactive). Besides, the nuclei count in assay [2] was found to be 100%; in assay [3], 122%. Further, the fluorescence slope in assay [4] was -0.47 (inactive). Further, the NADPH fluorescence slope in assay [5] is -5.2e-06 (inactive). For the same molecule, the slope in assay [6] was 0.00972 (active).

As for `COc1ccc(N(CC(=O)Nc2ccc(F)c(Cl)c2)S(=O)(=O)c2c(C)noc2C)cc1`, the cell count in assay [1] is 372. The inhibition in assay [1] was 2.7% (inactive); in assay [3] it was -23.6% (inactive); in assay [7], 16.5% (inactive); in assay [8], 21.7% (inactive). In addition, the inhibition of aggregation in assay [2] is -8.2% (inactive). Moreover, the nuclei count in assay [2] was 99%; in assay [3], 104%. In assay [4], the fluorescence slope is -0.425 (inactive). In assay [5], the NADPH fluorescence slope was 1.3e-05 (inactive). Moreover, in assay [6], the slope is 0.00672 (inactive).

Take `COC(=O)c1sccc1NC(=O)c1csc(C)c1`: the cell count in assay [1] worked out at 406. Besides, the inhibition is -5.4% (inactive) in assay [1], -42.1% (inactive) in assay [3], 18.7% (inactive) in assay [7] and 36.8% (inactive) in assay [8]. Moreover, the inhibition of aggregation in assay [2] was 0.6% (inactive). Besides, the nuclei count came to 88% in assay [2] and 123% in assay [3]. Further, the fluorescence slope in assay [4] was -0.384 (inactive). Further, the NADPH fluorescence slope in assay [5] was -0.000107 (inactive). The slope in assay [6] was 0.00657 (inactive).

With `Cc1ccc(-c2cc(C(=O)NCCN3CCOCC3)no2)cc1`, the cell count in assay [1] was found to be 605. For the same molecule, the inhibition is 1.9% (inactive) in assay [1], -4% (inactive) in assay [3], -29.5% (inactive) in assay [7] and -36.6% (inactive) in assay [8]. Further, the inhibition of aggregation in assay [2] is 41.6% (inactive). Moreover, the nuclei count in assay [2] came to 69.9%; in assay [3], 101%. The fluorescence slope in assay [4] is -0.452 (inactive). The NADPH fluorescence slope in assay [5] was 8.4e-05 (inactive). In assay [6], the slope is 0.0051 (inactive).

In the case of `CCn1cc(C(=O)O)c(=O)c2cc(F)c(N3CCN(C(=O)Nc4ccccc4)CC3)cc21`, the cell count in assay [1] turned out to be 676. Also, the inhibition in assay [1] was -14% (inactive); in assay [3] it was -42.9% (inactive); in assay [7], 8.6% (inactive); in assay [8], 10.7% (inactive). Moreover, the inhibition of aggregation in assay [2] was 27.3% (inactive). The values for the nuclei count in assay [2] and in assay [3] were 68.8% and 101%, respectively. Besides, in assay [4], the fluorescence slope is -0.498 (inactive). Besides, in assay [5], the NADPH fluorescence slope was -8.3e-06 (inactive). Also, the slope in assay [6] is 0.00493 (inactive).

In the case of `O=C(c1cccnc1)N1CCN(Cc2ccc3c(c2)OCO3)CC1`, the cell count in assay [1] came out at 64. The inhibition was 11% (inactive) in assay [1], 29.2% (inactive) in assay [3], 14.2% (inactive) in assay [7] and 13.5% (inactive) in assay [8]. Also, the inhibition of aggregation in assay [2] was -2.8% (inactive). Further, the nuclei count in assay [2] was 88.3%; in assay [3], 87.6%. For the same molecule, the fluorescence slope in assay [4] is -0.411 (inactive). Besides, in assay [5], the NADPH fluorescence slope was -5.6e-05 (inactive). The slope in assay [6] was 0.00498 (inactive).

For the molecule `CC1CCC(C(=O)NC(C(=O)NCCN2CCC(C)CC2)C(C)C)CC1` (centres undefined), the cell count in assay [1] is 256. The inhibition in assay [1] is -3.9% (inactive); in assay [3], -24.9% (inactive); in assay [7], 19.4% (inactive); in assay [8], 25.4% (inactive). Also, the inhibition of aggregation in assay [2] is -5.5% (inactive). Moreover, the nuclei count in assay [2] was 71.9%; in assay [3], 101%. For the same molecule, the fluorescence slope in assay [4] was -0.495 (inactive). In assay [5], the NADPH fluorescence slope is 8.5e-05 (inactive). Also, in assay [6], the slope was 0.00683 (inactive).

`COCC(C)NC(=O)NC(=O)c1ccc(Cl)cc1` (centres undefined): the cell count in assay [1] is 715. Besides, the inhibition in assay [1] was 0.4% (inactive); in assay [3] it was -67.6% (inactive); in assay [7] it was 14.1% (inactive); in assay [8] it was 12.5% (inactive). In addition, the inhibition of aggregation in assay [2] was 10.2% (inactive). The nuclei count in assay [2] worked out at 100%; in assay [3], 98.3%. In addition, in assay [4], the fluorescence slope was -0.476 (inactive). Also, the NADPH fluorescence slope in assay [5] was 2.1e-05 (inactive). For the same molecule, the slope in assay [6] is 0.00585 (inactive).

As to `CCOc1ccc(N(CC(=O)NCc2cccc(OC)c2)S(=O)(=O)c2c(C)noc2C)cc1`, the cell count in assay [1] is 362. For the same molecule, the inhibition is -3.2% (inactive) in assay [1], -114% (inactive) in assay [3], -5.75% (inactive) in assay [7] and -5.65% (inactive) in assay [8]. Also, the inhibition of aggregation in assay [2] was 18.9% (inactive). For the same molecule, the nuclei count was determined as 95% in assay [2] and 104% in assay [3]. For the same molecule, the fluorescence slope in assay [4] is -0.415 (inactive). Further, the NADPH fluorescence slope in assay [5] was 1.6e-05 (inactive). Moreover, in assay [6], the slope is 0.00505 (inactive).

Take `Cc1ccccc1CSc1nnc(C)c(=O)[nH]1`: the cell count in assay [1] was 600. In addition, the inhibition in assay [1] is 1.1% (inactive); in assay [3], -37.9% (inactive); in assay [7], 12.3% (inactive); in assay [8], 13.6% (inactive). The inhibition of aggregation in assay [2] was -41.3% (inactive). The nuclei count in assay [2] is 105%; in assay [3] it was 133%. Further, the fluorescence slope in assay [4] is -0.581 (inactive). Moreover, the NADPH fluorescence slope in assay [5] was 1.6e-05 (inactive). For the same molecule, in assay [6], the slope was 0.00756 (inactive).
